Compound activity deposited in PubChem by National Center for Advancing Translational Sciences (NCATS).
This is one part of a sample in which hits are shown more often than they occur.
DT40 TDP1 no CPT – qHTS for Inhibitors of human tyrosyl-DNA phosphodiesterase 1 (TDP1): qHTS in cells in absence of CPT | DT40 Tdp1-/- hTDP1 cells, no CPT, ATP luminescence, 48 h | Potency, µM (top dose mostly 46.2 µM), for the others: top-dose activity change, negative = growth inhibition, hits mostly inhibitors | 420,000 compounds, 15% hits; also: potency is read from the fitted curve at half-maximal effect; nearly all actives have a fitted effect of over 55% in size
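DT40 Tdp1-/-;hTDP1 cells, no CPT (DMSO vehicle only), 400 cells/well; compounds pin-transferred; ≥48 hr, 37 °C; CellTiter-Glo 30 min RT dark, luminescence read.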
HT1080 IDH1KD tx – toxicity to HT-1080 IDH1 knockdown cells (counter line); Potency, µM (highest dose often 46.1 µM), inactives show at the top dose activity, negative = toxicity, most hits filed as cytotoxic; 360,000 compounds, 2% hits; AID 686971; HT-1080 IDH1 knockdown viability, ATP luminescence, 48 h;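 also: potency is read from the fitted curve at half-maximal effect; 0% = DMSO wells and -100% = cell-free medium wells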
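CellTiter-Glo luminescence after 48 h compound exposure at 37 degrees C of IDH1-knockdown HT-1080 cells in 5% FBS RPMI. %Activity scaled between DMSO wells and cell-free media wells, with curves fitted and assigned curve classes.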
DT40 TDP1 CPT – DT40-hTDP1 cell growth loss with CPT; Potency, µM (top dose mostly 46.2 µM), for inactives: at the top dose activity change, negative = growth inhibition, usual class: inhibitors; 420,000 compounds, 12% hits; chicken DT40 Tdp1-/-;hTDP1 cells + 20 nM CPT, ATP luminescence, 48 h; also: potency is read from the fitted curve at half-maximal effect; nearly all actives have a fitted effect of over 55% in size
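Chicken DT40 Tdp1-/- cells complemented with human TDP1, 400 cells/well, exposed to compounds plus 20 nM camptothecin for at least 48 h at 37 C; viability read as ATP content by CellTiter-Glo luminescence.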
IL1B secr inh – inflammasome signaling inhibition, IL-1 beta readout. THP-1 LPS/ATP IL-1B secretion, AlphaLISA, 16 h; stronger effect = lower value. activity change, % at 57.5 µM. 360,000 compounds, 4.7% hits. AID 743279; in the data active = activity change below about -50%; inconclusive = mostly about -30% to -49%
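THP-1 cells pretreated 1 hr with compounds (up to 57.5 uM final), then stimulated with LPS (250 ng/mL final) plus ATP (1.25 mM final); secreted IL-1B measured by AlphaLISA after 16 hr, decreased signal indicating inhibition.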
ALOX12 inh – inhibitors of human 12S-lipoxygenase ALOX12; P18054; purified 12hLO, xylenol orange hydroperoxide absorbance; Potency, µM (titrated, usually from 108 µM), without a hit: at the highest dose activity change, negative = inhibition, hits mostly inhibitors; 580,000 compounds, 1.1% hits; also: potency is read from the fitted curve at half-maximal effect
Target sequence (P18054 whole entry, looked up): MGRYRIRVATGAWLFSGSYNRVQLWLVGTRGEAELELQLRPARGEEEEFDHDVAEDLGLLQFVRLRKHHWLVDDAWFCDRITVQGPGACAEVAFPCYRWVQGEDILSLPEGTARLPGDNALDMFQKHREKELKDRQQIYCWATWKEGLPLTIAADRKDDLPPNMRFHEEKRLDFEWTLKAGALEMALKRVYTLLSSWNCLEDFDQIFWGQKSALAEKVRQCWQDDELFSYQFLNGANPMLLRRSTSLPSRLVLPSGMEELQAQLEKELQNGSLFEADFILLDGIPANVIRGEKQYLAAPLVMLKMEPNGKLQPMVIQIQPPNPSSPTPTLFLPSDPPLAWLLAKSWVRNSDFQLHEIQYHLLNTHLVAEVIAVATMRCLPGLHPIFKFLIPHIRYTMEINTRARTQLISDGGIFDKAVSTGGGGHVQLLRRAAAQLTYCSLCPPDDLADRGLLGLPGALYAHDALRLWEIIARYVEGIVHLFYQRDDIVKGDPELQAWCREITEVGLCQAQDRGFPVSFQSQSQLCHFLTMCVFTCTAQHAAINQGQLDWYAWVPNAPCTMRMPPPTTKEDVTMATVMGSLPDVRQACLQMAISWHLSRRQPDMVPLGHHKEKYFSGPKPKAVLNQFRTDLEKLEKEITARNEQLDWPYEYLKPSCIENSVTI
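Purified human 12hLO at 150 nM in 25 mM Hepes, 0.01% Triton X-100, pH 7.0, preincubated 15 min at room temperature with compound. Reaction started with 40 uM arachidonic acid, 30 min at room temperature. Hydroperoxide measured by Fe-xylenol orange, 573/405 nm absorbance ratio.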
HT1080NT lethal – kills 2HG-producing HT-1080-NT fibrosarcoma cells. HT-1080-NT fibrosarcoma viability, CellTiter-Glo ATP luminescence, 48 h. Potency, µM (series often up to 46.1 µM), for the others: at the top dose activity, negative = less viability, actives largely listed as cytotoxic. 360,000 compounds, 1.6% hits;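 also: NT is the 2HG producing partner of a matched IDH1 knockdown line; potency is read from the fitted curve at half-maximal effect; 0% = DMSO-treated cells and -100% = media-only wells without cells; nearly all actives have a fitted effect of over 55% in size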
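Viability by CellTiter-Glo luminescence after 48 h compound exposure at 37C of HT-1080-NT cells (750/well, RPMI, 5% FBS). % activity scaled between DMSO wells and medium-only wells, then curve-fitted and categorized by curve class.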
* = called active by the depositor; i = inactive; ? = inconclusive; · = no result shown; ! = not active in a repeat; [ ] = another dose, or the depositor's remark. Unless noted, calls follow the shape of the dose curve; as a rule, active = well fitted curve in the direction sought with a large enough effect; inconclusive = small, poorly fitted or top-dose-only effect, or another doubt; inactive = no such curve, though single readings can be large; an effect the other way counts as inactive or inconclusive. Unless noted, % is scaled to controls: 0 for no effect and ±100 for the full control effect.

SMILES | DT40 TDP1 no CPT | HT1080 IDH1KD tx | DT40 TDP1 CPT | IL1B secr inh | ALOX12 inh | HT1080NT lethal
CC(C)c1ccc(OCC(=O)N(Cc2ccccc2)c2ccccn2)cc1 | 16µM* | -28% | 23µM* | -6 | -14% | 1%
COc1ccc(Nc2ccc(S(=O)(=O)N3CCCCC3)cc2[N+](=O)[O-])cc1Cl | ? | -9% | ? | -14 | -3% | -1%
Cc1ccccc1C(=O)NCc1ccc2c(c1)CCN2C(=O)c1ccccc1 | 10µM* | · | 13µM* | · | ? | ·
CC1(C)CN(C2CCCCC2)C(=O)[C@H]1CC(=O)Nc1ccc(Br)cc1 | 18µM* | 17% | ? | -28 | -7% | 17%
CCOc1ccc(-n2c(CC)nc3c(cnn3-c3ccc(Cl)cc3)c2=O)cc1 | 15µM* | · | 16µM* | · | -10% | ·
CCN(CC)c1ccc(NS(=O)(=O)c2ccc(-c3cnc(C4CC4)o3)cc2)c(C)c1 | 16µM* | · | 12µM* | · | -23% | ·
COc1ccc(C(=O)/C=C/C(=O)N(Cc2ccc(F)cc2)C(C(=O)NC2CCCCC2)c2ccncc2)c(O)c1 (stereo unspecified) | ? | -10% | ? | -64* | · | -4%
c1ccn2cc(C34CC5CC(CC(C5)C3)C4)nc2c1 | 18µM* | -22% | ? | 6 | 1% | -15%
Cc1ccc(SC(=O)COc2ccccc2Cl)cc1 | · | · | · | · | 5% | ·
CC(=O)Nc1cc([N+](=O)[O-])ccc1N1CCOCC1 | 2% | 17% | 0% | -4 | -11% | 2%
CN(C)c1ccc(/C=C/c2nc(-c3ccccc3O)n(-c3ccccc3)n2)cc1 | ? | · | 16µM* | · | -17% | ·
COc1ccc(S(=O)(=O)N2CCCCCC2)cc1C(=O)N(C)CC(=O)Nc1ccc(Cl)c(Cl)c1 | ? | -21% | ? | -59* | -26% | -29%
COc1ccc(N2C(=O)C(Cl)=C(Nc3c(C)n(C)n(-c4ccccc4)c3=O)C2=O)cc1 | 5.8µM* | -1% | 2.6µM* | -13 | ? | 1%
Cc1ccc(-c2noc([C@@H]3Cc4nc[nH]c4CN3C(=O)Nc3cccc(F)c3)n2)cc1 | · | · | · | · | 21%[176 µM] | ·
COc1cc(NC(=O)c2nnn(Cc3ccc(F)cc3)c2N)cc(OC)c1 | -25% | · | ? | · | -12% | ·
O=C(Nc1ccc2c(c1)OCCO2)N1CCC(c2nc(C3CCOCC3)no2)CC1 | · | · | · | · | 12% | ·
COc1ccccc1C(=O)N1CCCC2(C1)C(=NC1CCCCC1)NC(=O)N2c1cc(F)cc(F)c1 (stereo unspecified) | · | · | · | · | 5%[6.33 µM] | ·
Cc1cc(C)nc(N2CCC(C(=O)NCc3ccccc3)CC2)n1 | 1% | 0% | -2% | 22 | 13% | 1%
COC(=O)C1=C(C)NC(=O)CC1c1ccccc1F (stereo unspecified) | -6% | 5%[9.24 µM] | 1% | 9 | 1% | -1%
COCCN1C(=O)CCC2(CNC(=O)CCc3nc4ccccc4[nH]3)CCCC=C12 (stereo unspecified) | · | · | · | · | 49% | ·
Cc1cc(Cl)ccc1C(O)c1ncc(-c2ccc(F)cc2)[nH]1 (stereo unspecified) | ? | 21µM* | ? | -14 | · | ?
COc1ccc(/C=N/NC(=O)c2cc(-c3ccccc3OC)nc3ccccc23)cc1COC(C)=O | 14µM* | -13% | 10µM* | -28 | 46%[57.4 µM] | -21%
O=[N+]([O-])c1cccc(COc2cccc(CN3CCOCC3)c2)c1 | -24% | -7% | -10% | 0 | -17% | -7%
Cc1nc(NCc2cnn(C)c2C)sc1-c1ccn(CC2COc3ccccc3O2)n1 (stereo unspecified) | ? | · | -6%[9.04 µM] | · | -1% | ·
O=C(CSc1nc2c([nH]c3ccccc32)c(=O)n1-c1ccc(F)cc1)NCc1ccccc1 | -11% | · | -26% | · | -19% | ·
SMILES | DT40 TDP1 no CPT | HT1080 IDH1KD tx | DT40 TDP1 CPT | IL1B secr inh | ALOX12 inh | HT1080NT lethal
Cc1ccc2nc(NC(=O)c3cccc(-c4cc5ccccc5oc4=O)c3)sc2c1 | 23µM* | ? | 15µM* | 31 | ? | ?
Cc1nc2ncccn2c1-c1csc(Nc2ccc(N(C)C)cc2)n1 | 0.018µM* | ? | 0.0052µM* | ? | ? | ?
CCCCn1c(C)cc(C)c(S(=O)(=O)c2ccccc2C)c1=O | ? | -14% | ? | 17 | ? | 0%
CNC(=O)Nc1ccc(S(N)(=O)=O)cc1 | 5% | 12% | 11% | 7 | -69% | -11%
Cc1c(O)cc(C(=O)/C=C/c2ccccc2)cc1Cl | · | · | · | · | -12% | ·
COC(=O)c1ccc(CCNC(=O)c2nccnc2N)cc1 | · | · | · | · | -6% | ·
CCc1nc2c(OCCC3CCCCC3)cccn2c1N(C)C(=O)c1ccccc1F | ? | ? | ? | ? | -9% | ?
COc1ccc(-c2onc(C)c2C)cc1S(=O)(=O)N(C)Cc1ccccc1 | 23µM* | · | 21µM* | · | -4% | ·
COCCn1nnnc1C(c1cccs1)N1CCN(c2cc(C)ccc2C)CC1 (stereo unspecified) | ? | -30% | ? | -53* | ? | -21%
NC(=O)c1ccc(NC(=O)CSC2=Nc3ccccc3C3CC=NN23)cc1 (stereo unspecified) | 21µM* | ? | 9.2µM* | 12 | · | -26%
CC(C)CC(N)c1csc(Nc2ccc(C(=O)N(C)Cc3ccccc3)cn2)n1 (stereo unspecified) | 5.8µM* | 5.8µM* | 5.2µM* | -14 | 0% | 4.6µM*
Nn1c(SCc2ccccc2)nc2c(cnn2-c2ccccc2)c1=O | -18% | -7% | ? | ? | 17% | 0%
CC1(C)Cc2c(c(N3CCOCC3)nc3sc4c(NCCN5CCOCC5)nnnc4c23)CS1 | 12µM* | 5% | ? | -17 | i | 4%
CCOc1ccccc1C1CC(=O)NC(C)=C1C(=O)OCc1ccc(C)cc1 (stereo unspecified) | 16µM* | · | ? | · | 0% | ·
O=C(Cc1cccs1)N1CCC(Oc2ccccc2)C1 (stereo unspecified) | · | · | · | · | 50µM* | ·
Cc1cc(C(=O)N/N=C/C=C/c2ccccc2)n[nH]1 | -9% | ? | -5% | -23 | 39% | 29%
COc1cc(-c2nc3c4c5c(sc4ncn3n2)CCCC5)ccc1OC(F)F | · | · | · | · | 26% | ·
Cc1ccc(-c2c(C(=O)N/N=C/c3sccc3C)nnn2-c2nonc2N)cc1 | ? | 6% | -28% | ? | 5% | 0%
CCOC(=O)c1sc(NC(=O)c2ccc(S(=O)(=O)N(CC)CC)cc2)nc1C | -25% | 0% | -7% | 4 | 34% | 4%
Cc1cncc(-c2ccc(S(N)(=O)=O)cc2F)c1 | · | · | · | · | 7% | ·
Cc1ccccc1-n1sc2cc(F)ccc2c1=O | 2.6µM* | 21µM* | 1.8µM* | -105* | ? | 18µM*
COc1ccc(C(=O)N2CCC(Cc3nc(-c4ccc(F)cc4)no3)CC2)c(C)c1 | · | · | · | · | 11% | ·
CNc1ncnc2c1ncn2[C@H]1C[C@H](O)[C@@H](CO)O1 | 7.3µM* | · | ? | · | -1% | ·
